Assay results published in PubChem BioAssay (NCATS).
Records with an inconclusive call do not appear. Entries that show only a call come without a potency. A number with no mark means an inactive call. Calls of active or inactive are those of the source. Calls come from the whole dose curve; as a rule, active = well fitted inhibition curve with a large enough effect; inconclusive = small, poorly fitted or top-dose-only effect; inactive = flat fitted curve, though single readings scatter.

Tests used:
NIH3T3 [1] = test: Cytotoxic Profiling of Annotated Libraries Using Quantitative High-Throughput Screening (AID 1296008); details: Five cell lines viability, CellTiter-Glo ATP luminescence, 48-72 h; max response: active compounds read low
In short: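 Cytotoxicity was measured as CellTiter-Glo ATP luminescence, read after 10 min at room temperature. Compound treatment of the cells lasted 48 or 72 hr at 37 degrees Celsius in a qHTS format.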

HACAT = test: qHTS assay to identify novel small-molecules to repurpose for Merkel cell carcinoma treatment (AID 1296009); details: MCC and control cell lines, CellTiter-Glo viability, 72 h; at 44.8 µM (top of the series) unless noted; note: potency is the fitted concentration of half-maximal effect
In short: (§1)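 After compound transfer in DMSO, plates were kept 72 hr at 37 degree celsius. Luminescent ATP signal from CellTiter-Glo served as viability measure, normalized against DMSO and no-cell controls.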

MCC-13 = test: as above; details: MCC and control cell lines, CellTiter-Glo viability, 72 h; series mostly up to 46 µM
In short: as §1

MCC-26 = test: as above; details: MCC and control cell lines, CellTiter-Glo viability, 72 h; series mostly up to 46 µM
In short: as §1

MKL-1 = test: as above; details: MCC and control cell lines, CellTiter-Glo viability, 72 h; series mostly up to 46 µM
In short: as §1

MKL-2 = test: as above; details: MCC and control cell lines, CellTiter-Glo viability, 72 h; series mostly up to 46 µM
In short: as §1

NIH3T3 [2] = test: as above; details: MCC and control cell lines, CellTiter-Glo viability, 72 h; at 44.8 µM (top of the series) unless noted
In short: as §1

WaGa = test: as above; details: MCC and control cell lines, CellTiter-Glo viability, 72 h; series mostly up to 46 µM
In short: as §1

UISO = test: as above; details: MCC and control cell lines, CellTiter-Glo viability, 72 h; series mostly up to 46 µM
In short: as §1
Note: nearly all actives have a fitted effect of over 60% in size.

CC(=O)N1CCN(c2ccc(O)cc2)CC1
outcome (NIH3T3 [1]): inactive
outcome (HACAT): inactive
Potency (MCC-13): inactive
Potency (MCC-26): inactive
Potency (MKL-1): 8.41 µM (active)
Potency (MKL-2): 7.5 µM (active)
outcome (NIH3T3 [2]): inactive
Potency (WaGa): 23.7 µM (active)

CCn1ccc(NS(=O)(=O)c2ccc(N)cc2)nc1=O
outcome (NIH3T3 [1]): inactive
outcome (HACAT): inactive
Potency (MCC-13): inactive
Potency (MCC-26): inactive
Potency (MKL-1): inactive
Potency (MKL-2): inactive
outcome (NIH3T3 [2]): inactive
Potency (UISO): inactive
Potency (WaGa): inactive

CC(C(=O)O)c1ccc(/C=C2\CCCCC2=O)cc1 (stereo unspecified)
max response (NIH3T3 [1]): 3.05%
outcome (HACAT): inactive
Potency (MCC-13): inactive
Potency (MCC-26): inactive
Potency (MKL-1): inactive
Potency (MKL-2): inactive
Potency (UISO): inactive
Potency (WaGa): inactive

CCCCCCOC(=O)NC(=N)c1ccc(NCc2nc3cc(C(=O)N(CCC(=O)OCC)c4ccccn4)ccc3n2C)cc1
max response (NIH3T3 [1]): 1.24%
outcome (HACAT): inactive
Potency (MCC-13): inactive
Potency (MCC-26): inactive
Potency (MKL-1): 8.41 µM (active)
Potency (MKL-2): 15 µM (active)
Potency (UISO): inactive

C/C(=N/NC(=O)c1ccncc1)C(=O)O
max response (NIH3T3 [1]): 0.247%
outcome (HACAT): inactive
Potency (MCC-13): inactive
Potency (MCC-26): inactive
Potency (MKL-1): inactive
Potency (MKL-2): inactive
Potency (UISO): inactive
Potency (WaGa): inactive

CCCC(CCC)(C(=O)OCC)C(=O)OCC
max response (NIH3T3 [1]): 4.44%
outcome (HACAT): inactive
Potency (MCC-13): inactive
Potency (MCC-26): inactive
Potency (MKL-1): inactive
Potency (MKL-2): inactive
Potency (UISO): inactive
Potency (WaGa): inactive

Cc1cc(O)c2c(O)c3c(O)cccc3cc2c1
max response (NIH3T3 [1]): -2.19%
outcome (HACAT): inactive
Potency (MCC-13): inactive
Potency (MCC-26): inactive
Potency (MKL-1): inactive
Potency (MKL-2): inactive
Potency (UISO): inactive
Potency (WaGa): inactive

O=C(O)c1ccc(OCCN2CCCCC2)cc1
max response (NIH3T3 [1]): 1.34%
outcome (HACAT): inactive
Potency (MCC-13): inactive
Potency (MCC-26): inactive
Potency (MKL-1): inactive
Potency (MKL-2): inactive
Potency (UISO): inactive
Potency (WaGa): inactive

CCCC(=O)O[C@]1(C(=O)COC(=O)CC)CC[C@H]2[C@@H]3CCC4=CC(=O)CC[C@]4(C)[C@H]3[C@@H](O)C[C@@]21C
max response (NIH3T3 [1]): 1.36%
outcome (HACAT): inactive [at 17.4 µM]
Potency (MCC-13): inactive
Potency (MCC-26): inactive
Potency (MKL-1): inactive
Potency (MKL-2): inactive
Potency (UISO): inactive
Potency (WaGa): inactive

Oc1ccc(CCNCCCCCCNCCc2ccccc2)cc1O
max response (NIH3T3 [1]): -5.45%
outcome (HACAT): inactive
Potency (MCC-13): inactive
Potency (MCC-26): inactive
Potency (MKL-1): 2.11 µM (active)
Potency (MKL-2): 0.596 µM (active)
Potency (WaGa): 10.6 µM (active)

NCC[C@H](O)C(=O)N[C@@H]1C[C@H](N)[C@@H](O[C@H]2O[C@H](CN)[C@@H](O)[C@H](O)[C@@H]2O)[C@H](O)[C@@H]1O[C@H]1O[C@H](CO)[C@@H](O)[C@H](N)[C@@H]1O
max response (NIH3T3 [1]): -2.83%
outcome (HACAT): inactive [at 0.588 µM]
activity change, negative = cytotoxicity (MCC-13): 1.29% [at 0.597 µM]
activity change, negative = cytotoxicity (MCC-26): 13.8% [at 0.597 µM]
activity change, negative = cytotoxicity (MKL-1): 9.09% [at 0.597 µM]
activity change, negative = cytotoxicity (MKL-2): 22.5% [at 0.597 µM]
activity change, negative = cytotoxicity (UISO): 23.5% [at 0.597 µM]
activity change, negative = cytotoxicity (WaGa): 23.2% [at 0.597 µM]

CCCCC(CC)CNC(=O)CC(C)OC(=O)CCC(=O)O (stereo unspecified)
max response (NIH3T3 [1]): -1.58%
outcome (HACAT): inactive
Potency (MCC-13): inactive
Potency (MCC-26): inactive
Potency (MKL-1): inactive
Potency (MKL-2): inactive
Potency (UISO): inactive
Potency (WaGa): inactive

CC(=O)N(c1onc(C)c1C)S(=O)(=O)c1ccc(N)cc1
max response (NIH3T3 [1]): -5.11%
outcome (HACAT): inactive
Potency (MCC-13): inactive
Potency (MCC-26): inactive
Potency (MKL-1): inactive
Potency (MKL-2): inactive
Potency (UISO): inactive
Potency (WaGa): inactive

CCN(CC)CC(=O)Nc1c(C)cccc1C(=O)OC
max response (NIH3T3 [1]): 1.11%
outcome (HACAT): inactive
Potency (MCC-13): inactive
Potency (MCC-26): inactive
Potency (MKL-1): inactive
Potency (MKL-2): inactive
Potency (UISO): inactive
Potency (WaGa): inactive

Nc1nc2ccccc2n1Cc1ccc(F)cc1
outcome (NIH3T3 [1]): inactive
outcome (HACAT): inactive
Potency (MCC-13): inactive
Potency (MCC-26): inactive
Potency (MKL-1): inactive
outcome (NIH3T3 [2]): inactive

C[C@@H]1CCC[C@H](C)N1CCCC(O)(c1ccccc1)c1ccccn1 (stereo partly specified)
max response (NIH3T3 [1]): -1.21%
outcome (HACAT): inactive
Potency (MCC-13): inactive
Potency (MCC-26): inactive
Potency (MKL-1): inactive
Potency (MKL-2): inactive
Potency (UISO): inactive
Potency (WaGa): inactive

Nc1c(I)cc(I)c(C(=O)N(CCC(=O)O)c2ccccc2)c1I
max response (NIH3T3 [1]): 0.521%
outcome (HACAT): inactive
Potency (MCC-13): inactive
Potency (MCC-26): inactive
Potency (MKL-1): inactive
Potency (MKL-2): inactive
Potency (UISO): inactive
Potency (WaGa): inactive

CCCCCCn1c(=O)c2c(ncn2C)n(C)c1=O
max response (NIH3T3 [1]): 1.26%
outcome (HACAT): inactive
Potency (MCC-13): inactive
Potency (MCC-26): inactive
Potency (MKL-1): inactive
Potency (MKL-2): inactive
Potency (UISO): inactive
Potency (WaGa): inactive

CC(C)OP(=O)(CP(=O)(OC(C)C)OC(C)C)OC(C)C
max response (NIH3T3 [1]): -2.18%
outcome (HACAT): inactive
Potency (MCC-13): inactive
Potency (MCC-26): inactive
Potency (MKL-1): inactive
Potency (MKL-2): inactive
Potency (UISO): inactive
Potency (WaGa): inactive

CC(C)C(=O)Nc1cccc(C(F)(F)F)c1
max response (NIH3T3 [1]): 2.63%
outcome (HACAT): inactive
Potency (MCC-13): inactive
Potency (MCC-26): inactive
Potency (MKL-1): inactive
Potency (MKL-2): inactive
Potency (UISO): inactive
Potency (WaGa): inactive

CCOC(=O)c1cc(=O)c2c(OCC(COc3cccc4oc(C(=O)OCC)cc(=O)c34)OC(=O)[C@@H](N)CCCCN)cccc2o1
outcome (NIH3T3 [1]): inactive
outcome (HACAT): inactive
Potency (MCC-13): inactive
Potency (MCC-26): inactive
Potency (MKL-1): inactive
outcome (NIH3T3 [2]): inactive
Potency (UISO): inactive

CCCCCCCC(=O)[O-].CCCCCCCC(=O)[O-].[Zn+2]
max response (NIH3T3 [1]): 4.51%
outcome (HACAT): inactive
Potency (MCC-13): inactive
Potency (MCC-26): inactive
Potency (MKL-1): inactive
Potency (MKL-2): inactive
Potency (UISO): inactive
Potency (WaGa): inactive

N#CSCC(=O)O
outcome (NIH3T3 [1]): inactive
outcome (HACAT): inactive
Potency (MCC-13): inactive
Potency (MCC-26): inactive
Potency (MKL-1): inactive
outcome (NIH3T3 [2]): inactive
Potency (UISO): inactive
Potency (WaGa): inactive

CC(=O)Nc1c(I)c(NC(C)=O)c(I)c(C(=O)O)c1I
max response (NIH3T3 [1]): 4.63%
outcome (HACAT): inactive
Potency (MCC-13): inactive
Potency (MCC-26): inactive
Potency (MKL-1): inactive
Potency (MKL-2): inactive
Potency (UISO): inactive
Potency (WaGa): inactive

CC(Oc1c(Cl)cccc1Cl)C1=NCCN1 (stereo unspecified)
max response (NIH3T3 [1]): 3.55%
outcome (HACAT): inactive
Potency (MCC-13): inactive
Potency (MCC-26): inactive
Potency (MKL-1): inactive
Potency (MKL-2): inactive
Potency (UISO): inactive
Potency (WaGa): inactive
